TDP1 cell noCPT = qHTS for Inhibitors of human tyrosyl-DNA phosphodiesterase 1 (TDP1): qHTS in cells in absence of CPT. DT40 Tdp1-/- hTDP1 cells, no CPT, ATP luminescence, 48 h. Potency, µM (top dose mostly 46.2 µM), without a hit: at the top dose activity change, negative = growth inhibition, usual class: inhibitors. 15% of 420,000 active. AID 686978, 2013; note: potency is the fitted concentration of half-maximal effect; nearly all actives have a fitted effect of over 55% in size
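Growth of hTDP1-complemented DT40 Tdp1-knockout cells is measured by ATP luminescence after at least 48 hr compound exposure at 37 °C, with DMSO substituting for the 20 nM CPT used in the parallel screen.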
HT1080 IDH1KD tx = HT-1080 IDH1 knockdown cell toxicity (counter line); Potency, µM (titrated, usually from 46.1 µM), for the others: at the top dose activity, negative = toxicity, hits mostly cytotoxic; AID 686971; 2% of 360,000 active; HT-1080 IDH1 knockdown viability, ATP luminescence, 48 h;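 note: potency is the fitted concentration of half-maximal effect; 0% = DMSO wells and -100% = cell-free medium wells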
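In this qHTS, HT-1080 cells depleted of IDH1 are exposed for 48 h at 37 °C to compound titrations. Toxicity is scored from CellTiter-Glo luminescence, with DMSO as full viability and medium alone as none.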
HT1080-NT tox = kills 2HG-producing HT-1080-NT fibrosarcoma cells | HT-1080-NT fibrosarcoma viability, CellTiter-Glo ATP luminescence, 48 h | Potency, µM (highest dose often 46.1 µM), for inactives: at the top dose activity, negative = less viability, actives largely listed as cytotoxic | AID 686970 | 1.6% of 360,000 active;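 note: NT is the 2HG producing partner of a matched IDH1 knockdown line; potency is the fitted concentration of half-maximal effect; 0% = DMSO-treated cells and -100% = media-only wells without cells; nearly all actives have a fitted effect of over 55% in size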
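HT-1080-NT; 750 cells/well; 5% FBS RPMI; 48 h compound, 37 degrees C; CellTiter-Glo luminescence; curve fitting and curve-class assignment.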
IL1B secr inh = inhibitors of inflammasome signaling (IL-1 beta secretion); 4.7% of 360,000 active; activity change, % at 57.5 µM; THP-1 LPS/ATP IL-1B secretion, AlphaLISA, 16 h; stronger effect = lower value; AID 743279; in the data active = activity change below about -50%; inconclusive = mostly about -30% to -49%
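Secreted IL-1B measured by AlphaLISA bead assay after 16 h compound exposure of THP-1 cells; compounds (final up to 57.5 uM) added 1 h before LPS (250 ng/mL) and ATP (1.25 mM) stimulation; lower signal means less secretion.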
DT40 TDP1 CPT = growth inhibition of DT40 Tdp1-/-;hTDP1 cells with camptothecin (screen for TDP1 inhibitors). chicken DT40 Tdp1-/-;hTDP1 cells + 20 nM CPT, ATP luminescence, 48 h. Potency, µM (series often up to 46.2 µM), inactives show at the highest dose activity change, negative = growth inhibition, actives largely listed as inhibitors. 12% of 420,000 active. AID 686979; note: potency is the fitted concentration of half-maximal effect; nearly all actives have a fitted effect of over 55% in size
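Cell growth measured by CellTiter-Glo luminescence after a minimum 48 h, 37 C compound exposure with 20 nM CPT in Tdp1-knockout DT40 cells stably expressing hTDP1, seeded 400/well; qHTS titration format.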
Numbers without * were called inactive; ? = inconclusive; nt = no result given; [ ] = remark or other dose. In the library only some 19% were active in any assay of this set; here they are far more common. Unless noted, calls come from the whole dose curve; as a rule, active = well fitted curve in the direction sought with a large enough effect; inconclusive = small, poorly fitted or top-dose-only effect, or another doubt; inactive = no such curve, though single readings can be large; an effect the other way counts as inactive or inconclusive. Unless noted, % is set by controls: 0 for no effect and ±100 for the full control effect.

SMILES	TDP1 cell noCPT	HT1080 IDH1KD tx	HT1080-NT tox	IL1B secr inh	DT40 TDP1 CPT
Clc1ccc(-c2csc3ncnc(N4CCc5ccccc5C4)c23)cc1	20.6µM*	-9.8%	-2.8%	20.1	?
CCOc1ccc(C(C)=O)cc1COc1cccnc1[N+](=O)[O-]	6.51µM*	?	?	25.2	6.51µM*
CN1C(=O)CC(Sc2ccccc2C(=O)O)C1=O (stereo unspecified)	-6.2%	-9.2%	5.1%[9.24 µM]	12.4	-22.9%
CC1(C(=O)NS(=O)(=O)c2ccc(Cl)s2)CCN1C(=O)C1(c2ccc(Cl)cc2)CC1 (stereo unspecified)	-22.6%	4.3%	15.5%	22.0	11.1%
CCN1CCN(c2nc3ccccc3nc2C(C#N)C(=O)OCc2ccccc2)CC1 (stereo unspecified)	?	-18.6%	-16.0%	-10.0	23.1µM*
Cn1c(=O)c2cc(S(=O)(=O)Nc3cc(C(=O)O)cc(C(=O)O)c3)ccc2n(C)c1=O	-2.2%	4.8%	7.4%	0.4	-4.5%
Cc1ccc(S(=O)(=O)N(Cc2ccccc2)c2ccccc2C(=O)NCc2ccco2)cc1	?	3.4%[9.24 µM]	11.2µM*	-94.5*	?
COC(=O)c1sc(NC(=S)NC(=O)c2cccc(Br)c2)nc1C	?	1.0%	-0.3%	-9.1	-0.1%
Cn1c(SCC(N)=O)nc2c([nH]c3ccccc32)c1=O	-19.5%	nt	nt	nt	6.0%
CCc1ccc(NC(=O)CSc2nc(=O)n(CCCN(C)C)c3c2CCC3)cc1	5.1%	1.7%	0.6%	-13.8	-2.2%
Cc1ccccc1NC(=O)Nc1nc2ccc(S(C)(=O)=O)cc2s1	-16.4%	?	-17.0%	-3.6	9.9%
O=C(c1cc(-c2ccccc2Cl)on1)N1CCN(C(=O)c2ccco2)CC1	-13.1%	-0.1%	13.4%	-29.2	-9.6%
O=c1oc2cc(O)ccc2c2oc3cc(O)ccc3c12	23.1µM*	-21.0%	-10.3%	9.9	?
CCc1ccc(C(=O)COC(=O)c2cc([N+](=O)[O-])ccc2N2CCOCC2)cc1	18.4µM*	8.2µM*	9.2µM*	-14.5	?
O=C(N/N=C/c1ccco1)c1cc(-c2ccccc2)nc2ccccc12	4.11µM*	-24.4%	-24.1%	29.6	?
Cc1cc2c3c(c1)C(C)CC(C)(C)N3C(=O)C2=C(C#N)C#N (stereo unspecified)	?	2.2%	8.6%	-2.8	?
CC(C)c1ccc(NNC(=O)C2CCC2)cc1	16.4µM*	-2.3%	-0.9%	nt	9.2µM*
O=C(Nc1cccc(Cl)c1)c1cc(-c2ccc3c(c2)OCCO3)on1	11.6µM*	nt	nt	nt	?
CCCCn1c(N)c(N(C)C(=O)c2c(C)nn(-c3ccccc3)c2C)c(=O)[nH]c1=O	-13.7%	8.4%	-0.3%	2.3	13.2%
CCOC(=O)C1(CCOc2ccccc2)CCN(Cc2cc(OC)c3c(c2)OCO3)CC1	11.6µM*	18.4µM*	18.4µM*	-60.5*	20.6µM*
O=C1CN(C(=O)CSc2nc(-c3ccccc3)cs2)c2ccccc2N1	?	-2.2%	3.8%	11.2	-18.5%
C=CC[C@H](CC(=O)OC(C)(C)C)C(=O)OC[C@H]1CCCN1C(=O)[C@@H](CC=C)CC(=O)N(CCO)Cc1ccccc1	20.6µM*	-11.8%	-6.6%	?	18.4µM*
CCOC(=O)c1sc(NC(=O)CC)nc1C	-8.1%	-1.3%	10.4%	-26.9	-1.7%
c1ccc2c(c1)nc1n2CCN1CCN1CCCC1	-0.7%	12.9%	5.8%	33.1	-1.6%
CC(=O)n1cc([C@H]2C=C(C(=O)Nc3ccccc3)O[C@@H](OCc3ccc(CO)cc3)C2)c2ccccc21	9.2µM*	-22.1%	-18.9%	0.0	8.2µM*
Cc1cccc(N2C(=O)CSC23C(=O)N(CC(=O)NCc2ccccc2Cl)c2ccccc23)c1 (stereo unspecified)	20.6µM*	nt	nt	nt	?
Cc1nn(CCCC(=O)Nc2cc(Oc3ccccc3)cc([N+](=O)[O-])c2)c(C)c1[N+](=O)[O-]	?	-9.3%	-1.6%	-50.2*	?
O=C(CN1CCC(C(=O)c2ccc3c(c2)OCCO3)CC1)NCc1ccc(F)cc1	?	-0.1%	-18.9%	-9.9	1.0%
CC(O)(c1cccnc1)c1nc(-c2ccc3c(c2)OCO3)cs1 (stereo unspecified)	?	-19.3%	4.2%	22.0	16.4µM*

Screening results as filed in PubChem.
